Assay outcomes as filed in PubChem.
Peg3 prom inh-1 – Peg3 promoter-driven luciferase inhibitors, primary screen, cell-based, HeLa, luciferase luminescence | HeLa PEG-Prom luciferase reporter, overnight | inhibition, % at 20 µM | actives 1.7% (n = 360,000) | AID 588405, 2011;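 active means inhibition of at least 50% at 20 µM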
KKLEB cytotox – cytotoxicity in KKLEB CF airway cells, primary screen, cytotoxicity control for CF NF-kB inhibitor project, cell-based, uHTS, fluorescence assay plates; AID 602141, 2011; actives 0.36% (n = 360,000); activity change (cytotoxicity), % at 5 µM; KKLEB CF airway cells viability, ATPlite luminescence, overnight; stronger effect = lower value; cells stimulated with P. aeruginosa culture filtrate;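 active means corrected activity change at or below -50% at 5 µM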
HIF-2a inh – HIF-2a reporter inhibitors, primary screen, luminescence, 786-0 RCC cells; 786-0 RCC cells HIF-2a reporter, luciferase luminescence, overnight; inhibition, % at 18.8 µM; actives 0.72% (n = 360,000);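 active means inhibition of the luminescence signal of 40% or more relative to plate controls, in a single-dose primary screen at 18.75 µM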
CF NFkB block – inhibitors of PAF-induced NF-kB signaling, primary screen, cell-based, GFP fluorescence, uHTS. KKLEB NF-kB-GFP reporter, GFP fluorescence overnight. inhibition, % at 5 µM. actives 0.86% (n = 360,000);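 active means at least 50% inhibition at 5 µM, scaled per plate between neutral and stimulator controls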;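 further: PAF is a Pseudomonas aeruginosa culture filtrate used as stimulus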
TROY NFkB inh – inhibitors of TROY-driven NF-kB signaling, primary screen, Q293 LMP1-TROYcd cells, NF-kB luciferase, uHTS; Q293 LMP1-TROYcd NF-kB luciferase reporter, 4 h; inhibition, % at 10 µM; actives 0.98% (n = 360,000); AID 1347056, 2019;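 active means compounds whose plate-normalised and pattern-corrected inhibition of the luciferase reporter signal at the single screening dose is 50% or more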
TWEAK Fn14 block – inhibitors of TWEAK-Fn14 signaling, primary screen, luciferase reporter cells, uHTS. TWEAK-stimulated Fn14 reporter cells, luciferase luminescence, 8 h. inhibition, % at 10 µM. actives 2% (n = 360,000). AID 1159606, 2016; in the data active means inhibition above about 50%
Peg3 prom inh-2 – Peg3 promoter reporter inhibitors, retest, confirmation, cell-based, HeLa, luciferase reporter, single concentration; shares compounds with Peg3 prom inh-1; HeLa PEG-Prom luciferase reporter, luminescence, overnight; inhibition, % at 20 µM; actives 84% (n = 1,300);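 active means at 20 µM dose, 40% or more inhibition averaged across four replicates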
Hits are given with their value; i = inactive; nt = no result shown; ! = a repeat was not active. An excerpt weighted towards active compounds, which were near 4% of everything screened.

SMILES	Peg3 prom inh-1	KKLEB cytotox	HIF-2a inh	CF NFkB block	TROY NFkB inh	TWEAK Fn14 block	Peg3 prom inh-2
CC(C(=O)Nc1cccc(S(=O)(=O)N2CCOCC2)c1)N1CCN(C)CC1 (stereo not given)	i	i	i	i	i	i	nt
Cc1cc(C)c2sc(N(CCCN(C)C)C(=O)c3ccc(S(=O)(=O)N4CCCc5ccccc54)cc3)nc2c1	102	i	i	i	i	i	99
O=C1/C(=C\c2cccc(O)c2O)SC(=S)N1Cc1ccccc1	65.8	i	i	i	i	i	61.5
CC(=O)NC(c1ccc2ccccc2c1)c1ccc2cccnc2c1O (stereo not given)	64.0	i	i	i	i	i	70.7
Nc1c(C(=O)Nc2nc3ccccc3s2)sc2nc(-c3cccs3)ccc12	95.4	i	i	i	i	i	63.9
Cc1ccc(C)c(S(=O)(=O)N2CCN(C(=O)c3ccnn3C)CC2)c1	i	i	i	i	i	i	nt
O=C(c1ccco1)n1c(=S)nc2ccccn21	i	i	i	i	i	i	nt
C=CCn1c(COc2ccccc2)nnc1SC(C)C(=O)N/N=C/c1cc(Cl)ccc1O (stereo not given)	60.5	i	i	i	i	i	71.1
COc1ccccc1C(=O)Nc1nc2ccccc2s1	104.5	-94.9	85.5	i	84.9	104.4	94.7
Cc1cc(Br)ccc1NC(=O)CNC(=O)Cn1ncc(Cl)c(Cl)c1=O	111.1	-51.0	i	90.8	i	60.4	97.7
CCN(Cc1ccccc1)S(=O)(=O)c1ccc(C(=O)N(CCCN(C)C)c2nc3cc4c(cc3s2)OCO4)cc1	87.0	i	i	i	i	i	98.7
C[n+]1c2cc(N)ccc2cc2ccc(N)cc21	95.7	i	41.2!	i	i	i	96.0
CCOc1ccc(S(=O)(=O)N2CCC(C(=O)N3CCN(c4ccccc4)CC3)CC2)cc1	i	i	i	i	i	i	nt
COc1cccc(-c2sc3ccc(OC)cc3c2-c2ccc(OCCN(C)C)cc2)c1	100	i	i	i	i	i	71
Cc1c(OCC(=O)NC2CC(C)(C)NC(C)(C)C2)ccc2c1oc(=O)c1ccccc12	100	i	i	i	i	i	85
C/C(=N\N=C(N)N)c1ccc(Cl)cc1Cl	71	i	i	i	i	i	73
Cc1ccc(NC(=S)NC(=O)c2ccc(F)cc2)cc1S(=O)(=O)Nc1ccccc1Cl	55	i	i	i	i	i	58
CCn1c(SCC(=O)Nc2nc3ccc(OC)cc3s2)nc2c1c(=O)n(C)c(=O)n2C	61.5	i	i	i	i	58.2	i
O=C(CN1C(=O)CSc2ccc(S(=O)(=O)N3CCCCCC3)cc21)NCCc1ccccc1	i	i	i	i	i	i	nt
O=C(C=Cc1ccccn1)c1ccccc1	100.7	i	i	i	i	82.1	86.8
O=S(=O)(CC(CN1CCCCC1)N1CCCCC1)c1ccccc1 (stereo not given)	67	i	i	i	i	i	88
CCCN(CC(=O)Nc1ccccc1C)C(=O)/C=C/c1ccc(S(=O)(=O)N2CCCCCC2)cc1	i	i	i	i	i	i	nt
CCN(C)C1CN(Cc2cn(Cc3cc(C)cc(C)c3)nn2)S(=O)(=O)C1 (stereo not given)	nt	nt	i	nt	i	i	nt
CC(C)C(=O)C1=Cc2cc([N+](=O)[O-])ccc2OC1N1CCOCC1 (stereo not given)	i	i	i	i	i	i	nt
Oc1c(Cl)cc(Cl)c2cccnc12	64	i	i	i	63	i	66
CCN(CC)C(=O)[C@H]1C[C@H](CC(=O)NCCN2CCOCC2)C(=O)N2CCc3c([nH]c4cc(CCC(=O)N(C)C)ccc34)[C@]12C	i	i	i	i	i	i	nt
Cc1c(C)c2ccc(OCC(=O)NCc3ccccn3)cc2oc1=O	i	i	i	i	i	i	nt
